Measurements published in PubChem BioAssay (NCI).
About 83,000 compounds went through this panel and 20% of them were active in at least one assay; those are over-represented in the sample as a whole.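 Step 1: grow cells in 96-well plates. Step 2: add test compound at a single concentration. Step 3: incubate 48 h. Step 4: record percent growth.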 Unmarked numbers belong to inactive results. Activity calls are given as the source filed them. Rule for the calls: active = growth percent below 10; inactive = the rest.

Test system: MDA-MB-468 breast
Test: NCI-60 one-dose screen, 48 h (100 = growth as untreated, 0 = no growth, -100 = all killed)
Details: 10 µM unless noted

| Structure (SMILES) | growth |
| --- | --- |
| CCOC(=O)c1[nH]c(C#N)c(C(=O)OCC)c1C | 105% |
| CCCCCCC/C=C/[C@H]1O[C@]2(O)C(=O)C=C3C[C@@H](O[C@@H]4O[C@H](CO)[C@@H](O)C(O)[C@@H]4O)C[C@@H]3[C@H]2C=C1C (stereo not given in full) | -3.04% (active) |
| Oc1ccc(O)c(-[n+]2ccccc2)c1 | 91.8% |
| CCOC(=O)C(CCC#N)(CCC#N)C(=O)OCC | 99.9% |
| C=C1CCC2C3(C)COC(c4ccccc4Br)OC3CCC2(C)C1C/C=C1/C(=O)OCC1OC(C)=O (stereo not given) | -34.3% (active) |
| Cc1c(C(=O)Nc2nc(-c3ccccc3)cs2)nnn1-c1cccc2ccccc12 | 12.3% [50 µM] |
| C=C1C(=O)O[C@H]2[C@H]1CC/C(C(=O)NCCCCCNC(=O)/C1=C/CC[C@@]3(C)O[C@H]3[C@H]3OC(=O)C(=C)[C@@H]3CC1)=C\CC[C@@]1(C)O[C@@H]21 | 94.9% |
| COc1ccc(-c2c(-c3cc4c(c(OC)c3OC)OCO4)noc2N)cc1 | -6.43% (active) |
| C=C1C[C@H](O)[C@H](Br)C(C)(C)[C@@]12CCC(C)=C(Cl)C2 | -28.3% (active) |
| NS(=O)(=O)c1ccc(CCn2c(SCC(=O)c3ccc(Cl)cc3)nc3ccccc3c2=O)cc1 | 105% |
| Cn1c(=O)c2c3c(oc2c2ccccc21)C(=O)c1ccccc1C3=O | -9.91% (active) |
| Cc1ccc(S(=O)(=O)Nc2cc(Sc3ccccc3)c(O)c3ccccc23)cc1 | -53.9% (active) |
| Cc1nnc(-n2c(O)cc(=O)n(-c3ccccc3)c2=S)nc1/C=C/c1ccc(N(C)C)cc1 | 25.8% |
| CCOC(=O)c1c(N)c(C#N)cn1-c1cc(OC)c(OC)c(OC)c1 | 103% |
| O=c1ccc(=O)n(-c2nc(-c3ccc([N+](=O)[O-])cc3)cs2)[nH]1 | 99.3% |
| C=C1CC[C@@H](C(=O)OC)Cc2nc(C)ccc21 | 106% |
| CN(C)CCN1C(=O)c2cccc3c(/C=C/CN4C(=O)c5cccc6cccc(c56)C4=O)ccc(c23)C1=O | 88.9% |
| O=C(NCCN1CCC(O)CC1)c1cc2c(o1)C(=O)c1ccccc1C2=O | -85.8% (active) |
| CSc1ccc(/C(=N/N=C(N)N)c2ccccc2)cc1 | 44.8% |
| Cc1ccc(C(=O)c2sc3nc4c(cc3c2N)CCCC4)c(C)c1 | 32.3% |
| C[C@H]1c2ccccc2CN1CCCOc1cc2c(cc1OCC1CC1)C1(CCCC1)C(N)=N2 | 29.2% |
| COc1cc(NC(=O)Nc2cnc(Nc3ccc(N4CCOCC4)cc3)nc2Oc2cccc(OC)c2)cc(OC)c1 | 29.9% |
| CC1=C(C)C(=O)C(Nc2ccc(C)cc2)=C(Br)C1=O | -4.77% (active) |
| Cc1cccc(C[C@H](NC(=O)Nc2ccc(Cl)cc2F)C(=O)N[C@@H]2C(=O)N3C[C@H](O)C[C@H]3C(=O)N3CCN(C)C[C@H]3C(=O)N[C@@H](C)C(=O)N3C[C@H](C)C[C@H]3C(=O)O[C@H]2C)c1 | 15.7% |
| CC1CCC(n2cnc3c(Cl)ncnc32)O1 (stereo not given) | 96.3% |

| Structure (SMILES) | growth |
| --- | --- |
| CC[C@H](C)[C@H](NC(=O)[C@H](CCCNC(=N)N)NC(=O)[C@H](Cc1c[nH]c2ccccc12)NC(=O)[C@@H](NC(=O)[C@H](CCCCN)NC(=O)[C@H](CCCCN)NC(=O)[C@@H](NC(=O)[C@@H](NC(=O)[C@@H](NC(=O)[C@H](CCCCN)NC(=O)[C@H](Cc1ccccc1)NC(=O)[C@H](CCCCN)NC(=O)[C@H](CCCCN)NC(=O)[C@H](Cc1ccccc1)NC(=O)[C@@H](NC(=O)[C@@H](N)CCCCN)[C@@H](C)CC)[C@@H](C)O)[C@@H](C)CC)[C@@H](C)CC)C(C)C)C(=O)N[C@@H](Cc1ccccc1)C(=O)NCC(=O)N[C@@H](CCCNC(=N)N)C(=O)N[C@@H](Cc1ccccc1)C(N)=O | 28.8% |
| Clc1ccccc1C(c1ccccc1)(c1ccccc1)n1ccnc1 | 2.94% (active) |
| COc1ccc2c(c1)nc(N)c1c3cc(C)c(C)cc3cn21 | 48.3% |
| O=[P@@]1(c2ccccc2)O[C@H](COCc2ccccc2)[C@@H](OCc2ccccc2)[C@H](OCc2ccccc2)[C@H]1NCc1ccccc1 | 14% |
| CC(=O)c1cc(C(=O)c2ccc3c(c2)Sc2ccccc2N3)c2c(C)cc(C)cn12 | 14% |
| CCCCCCCCCCCCCCCc1ccc(N)c(OC2OC(CO)C(O)C(O)C2O)c1 (stereo not given) | 76.5% |
| CC(C)CCSc1nc(Nc2ccccc2)c(C#N)c(-c2ccc(F)cc2)n1 | 60.6% |
| CCc1cccc2c3c(sc12)C(c1ccc(Cl)cc1)C(C#N)=C(/N=C/c1ccc(Cl)cc1)O3 (stereo not given) | -16.3% (active) |
| N#CC1C(c2ccc(Cl)cc2)=Nc2c(c(-c3ccccc3)nn2-c2ccccc2)C12C(=O)Nc1ccc(Cl)cc12 (stereo not given) | 26.3% |
| COc1cc2c(c(OC)c1OC)CCc1cnoc1-2 | 83.8% |
| COc1ccc(Br)c2ccccc12 | 100% |
| CCOC(=O)C#Cc1c(C(=O)OCC)nnn1Cc1ccc(C(F)(F)F)cc1 | -25.7% (active) |
| O=C(CN1C(=O)c2ccccc2S1(=O)=O)Nc1nc(-c2cc3ccccc3oc2=O)cs1 | 100% |
| C[N+]1=C(/C=C/c2ccccc2Cl)C(C)(C)c2ccccc21 | 88.1% |
| O=C(CSc1nnc(-c2cc(-c3ccccc3)nc3ccccc23)n1-c1ccccc1)Nc1ccc(C(=O)/C=C/c2ccc(Cl)cc2)cc1 | 88.9% |
| CC1(C)CC(=O)C2=C(C1)N(c1ccc(OC(F)(F)F)cc1)C(N)=C(C#N)C2c1ccc(Br)cc1F (stereo not given) | 55.7% |
| C[n+]1cc2c3c(ccc2c2ccc4cc5c(cc4c21)OCO5)OCO3 | -93.7% (active) |
| COc1cc(/C=C/C(=O)C(=Cc2ccc(F)c(F)c2)C(=O)/C=C/c2ccc(O)c(OC)c2)ccc1O | 25.6% |
| COc1cc2cc3c(=O)n4c(cc5cc(OC)ncc54)c(=O)n3c2cn1 | 102% |
| C=CN(C(=O)N1CCN(c2cc3c(cc2F)c(=O)c(C(=O)O)cn3C2CC2)CC1)c1nc(-c2ccccc2)cs1 | 100% |
| COc1ccc(Br)cc1NC(=O)Nc1cccc2c1ccn2Cc1ccnc(N)c1 | -14.4% (active) |
| S=C(Nc1ccc(Cl)cc1)c1ccccn1 | 98.9% |
| CCCCCCNC(=O)Oc1ccc(/C(=C(\C)c2ccccc2)c2ccc(OCCN(CC)CC)cc2)cc1 | 74.9% |
| COC(=O)[C@]12CC[C@@H](C)[C@H](C)[C@@H]1C1=CC[C@@H]3[C@@]4(C)C/C(=N\O)[C@H](O)[C@@]5(C)COC(=C45)C[C@@]3(C)[C@]1(C)CC2 | -71.7% (active) |
| Nc1nc(N)c2cc(Sc3ccc(Cl)cc3)ccc2n1 | 18.7% |

| Structure (SMILES) | growth |
| --- | --- |
| COc1ccc(S(=O)(=O)n2cc(C(=O)C(=O)Nc3ccncc3)c3ccccc32)cc1F | 17.9% |
| O=S(=O)(NCCNc1cc(-c2cn(-c3ccccc3)nc2-c2cccc(O)c2)ccn1)c1ccc(C(F)(F)F)cc1 | 21.6% |
| COc1ccc(/C(C)=C(\c2ccc(Cl)cc2)c2ccc(OCCN3CCCCC3)cc2)cc1F | 15.7% |
| COC(=O)[C@@H](Cc1c[nH]c2ccccc12)NC(=O)/C=C/c1ccccc1 | 19.6% |
| C[C@]12CC[C@@H]3c4cc(OC(F)F)c(OS(N)(=O)=O)cc4CC[C@H]3[C@@H]1CC[C@@H]2O | -24.2% (active) |
| CCCOC(=O)Nc1nc2ccc(SCC(C)C)cc2s1 | -9.94% (active) |
| c1ccc(-c2nc3nonc3nc2-c2ccccc2)cc1 | 38.9% |
| O=C(CSc1nc2ccccc2c(=O)n1-c1ccc(Cl)c(Cl)c1)Nc1ccc(S(=O)(=O)Nc2ccc(Cl)nn2)cc1 | 116% |
| O=C(Nc1ccc(F)cc1)c1cc([N+](=O)[O-])ccc1O | 56.3% |
| CC(C)(C)CC(N)=O | 101% |
| COc1ccc(-c2nnc3c4[nH]cnc4ncn23)c(OC)c1 | -16.2% (active) |
| C=C1CCC2C3(C)COC(c4ccccc4)OC3CCC2(C)C1C/C=C1/C(=O)OCC1OC(C)=O (stereo not given) | 53% |
| Cc1cccc[n+]1CCC[n+]1ccccc1C | 103% |
| O=C1C=CC(=O)N1C1c2ccccc2-c2ccccc21 | 66.9% |
| CNCCCn1c2c(c3ccc([N+](=O)[O-])cc3c1=O)C(=O)c1cc(OC)cnc1-2 | -39.5% (active) |
| CN1CCN(CCCOc2ccc3ncnc(Nc4ccc(Oc5cccc(C(F)(F)F)c5)c(Cl)c4)c3c2)CC1 | -24.2% (active) |
| Nc1c(C(=O)c2ccccc2)nnc2ncnn12 | 99.7% |
| CCOC(=O)c1cnc2ccc(Br)cc2c1Nc1cccc(S(N)(=O)=O)c1 | 106% |
| Cn1nnnc1-c1ccc(N)cc1 | 117% |
| O=C(CN1CCOCC1)Nc1ccc(Cn2nnc3c2C(=O)c2nnn(Cc4ccc(NC(=O)CN5CCOCC5)cc4)c2C3=O)cc1 | -61.7% (active) |
| COc1ccc2[nH]c(C(=O)OCc3ccc4cccc(O)c4n3)cc2c1 | -70.8% (active) |
| O=C1Nc2ccccc2C12CC(c1ccccc1)=NN2 (stereo not given) | 66.4% |
| CC1(C)[C@@H](O)CC[C@]2(C)[C@H]3CC[C@@H]4[C@H]5[C@H](c6cn(-c7ccccc7)nn6)CC[C@]5(CO)CC[C@@]4(C)[C@]3(C)CC[C@@H]12 | 65.4% |
| CCOC(=O)C1=C(N)Oc2c(sc3c(CC)cccc23)C1c1ccc(F)cc1 (stereo not given) | 46.1% |
| Cn1cc(-c2nc(N)nnc2-c2c[nH]c3ccccc23)c2cc(Br)ccc21 | 33% |
